Bioassay records (PubChem BioAssay)
VP16 counter: inhibits Gal4-VP16 luciferase reporter, ROR gamma counter-screen. Drosophila S2 Gal4-VP16 UAS-luciferase, luminescence, 20 h. Potency, µM (highest dose often 53.6 µM), inactives show top-dose activity, negative = inhibition, most hits filed as inhibitors. 310,000 tested, 3.5% active. AID 2546;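 further: Gal4-VP16 expression switched on by copper sulfate through the metallothionein promoter; on the % scale 0 is the no-effect control and ±100 the full control effect; nearly all actives have a fitted effect of over 50% in size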
Mito fusion act: inhibitors of mitochondrial division or activators of mitochondrial fusion; S. cerevisiae fusion-defective mutant growth rescue, CellTiterGlo 48 h; Potency, µM (doses to about 46.1 µM), for inactives: top-dose growth rescue (activation), usual class: activators; 320,000 tested, 0.23% active; further: % of control where 0% means no effect; nearly all actives have a fitted effect of over 45% in size
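Luminescent cell viability in 1536-well qHTS format served as the measure of rescued growth in ts fusion-mutant S. cerevisiae cultured on non-fermentable YPEG for 48 hours at 37C.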
Integrin act MD: integrin-mediated muscular dystrophy alleviation activation; alpha7betagal myoblasts, beta-gal FDG fluorescence, 48 h; Potency, µM (highest dose often 38.3 µM), for the others: at the highest dose activation, actives largely listed as activators; 350,000 tested, 0.064% active; AID 624291;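 further: 100% = response of the positive control SU9516; nearly all actives have a fitted effect of over 60% in size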
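Alpha7betagal+/- myoblasts (passage 13) were plated 16-24 hr, then exposed to compounds (1:260 dilution of DMSO stock) for 48 hours at 37C. After MPER lysis, β-galactosidase reporter activity was read as FDG fluorescence (ex 480/em 540) after 30 minutes.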
uPA surface inh: blocks generation of uPA at the cell surface; cell surface uPA generation assay, qHTS; Potency, µM (highest dose often 38.3 µM), for inactives: at the top dose activity change, negative = inhibition, actives largely listed as inhibitors; 330,000 tested, 0.31% active; AID 540303; active means well fitted inhibition curve with a large enough effect; inconclusive means small, poorly fitted or top-dose-only effect; inactive means no such curve, though single readings can be large or run the other way; tested in mouse RAW 264.7 cells; further: on the % scale 0 is the no-effect control and ±100 the full control effect; nearly all actives have a fitted effect of over 55% in size
RORg inh: inhibitors of mouse ROR gamma transcriptional activity | Potency, µM (doses to about 53.6 µM), for inactives: at the top dose activity change, negative = inhibition, actives largely listed as inhibitors | Drosophila S2 Gal4-RORgamma UAS-luciferase reporter, 20 h | 310,000 tested, 5.4% active | P51450; further: on the % scale 0 is the no-effect control and ±100 the full control effect; nearly all actives have a fitted effect of over 60% in size
Target sequence (P51450 whole entry, looked up, the tested form may be a part): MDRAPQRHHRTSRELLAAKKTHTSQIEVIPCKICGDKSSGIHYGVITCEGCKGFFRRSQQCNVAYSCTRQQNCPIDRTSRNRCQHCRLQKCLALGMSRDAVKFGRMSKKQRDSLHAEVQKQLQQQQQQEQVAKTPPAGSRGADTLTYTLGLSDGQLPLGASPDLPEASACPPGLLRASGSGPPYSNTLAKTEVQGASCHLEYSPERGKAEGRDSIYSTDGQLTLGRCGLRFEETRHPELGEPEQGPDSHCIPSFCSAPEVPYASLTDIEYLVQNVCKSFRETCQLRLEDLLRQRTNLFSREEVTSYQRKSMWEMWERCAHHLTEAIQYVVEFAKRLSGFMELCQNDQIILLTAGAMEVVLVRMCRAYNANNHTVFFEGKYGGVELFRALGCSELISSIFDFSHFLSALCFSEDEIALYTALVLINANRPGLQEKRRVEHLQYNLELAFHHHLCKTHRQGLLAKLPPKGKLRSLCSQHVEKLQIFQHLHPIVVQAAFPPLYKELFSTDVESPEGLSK
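Compounds are pin-transferred onto Drosophila Schneider cells expressing a copper-inducible Gal4–ROR gamma transactivation domain fusion. After 1 hr, copper sulfate is added to 700 uM final; luciferase is read 20 hr later.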
BCR signal inh: chronic active BCR signaling inhibition; ABC-DLBCL IkBa-CBG/CBR reporter, luminescence ratio, 4 h; Potency, µM (doses to about 46.1 µM), without a hit: top-dose activity change, negative = inhibition, most hits filed as inhibitors; 340,000 tested, 0.05% active; AID 493014; active means well fitted inhibition curve with a large enough effect in the signal ratio, with a control signal flat, not every such curve was filed as active; inconclusive means small, poorly fitted or top-dose-only effect, or effect the other way, or a change in a side signal; the % refers to the signal ratio;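 further: plate controls were basal doxycycline-induced cells for no effect and cells given 10 µM MG132 for full effect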
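TMD8 human ABC-DLBCL cells with doxycycline-inducible IκBα–green luciferase fusion and unfused red luciferase, in 0.5% FBS medium; compounds up to 46 uM, 4 h at 37C. Green/red luminescence ratio, filter-overlap corrected, fitted to concentration-response curves.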
Starred values were filed as active, the others as inactive; ? = inconclusive; . = no result shown; [ ] = remark or other dose. The list is not random: actives were taken first. Their share in the collection is about 5.5%. Unless noted, the call rests on the fitted dose curve; in most records, active means well fitted curve in the direction sought with a large enough effect; inconclusive means small, poorly fitted or top-dose-only effect, or another doubt; inactive means no such curve, though single readings can be large; an effect the other way counts as inactive or inconclusive. Potency means the concentration at half of the fitted maximal effect.

SMILES | VP16 counter | Mito fusion act | Integrin act MD | uPA surface inh | RORg inh | BCR signal inh
Cc1cc(OCC(=O)Nc2ccc(N3CCCC3)cc2)cc(C)c1Cl | 12.3% | -0.3% | -37.5% | -1.0% | -0.5% | -15.3%
O=C(Nc1ccc(F)cc1)c1cccnc1NCCc1ccccc1 | 14.2% | 17.8µM* | -17.6% | -0.5% | 32.2% | -8.1%
COc1ccc2nc(C)cc(SCC(=O)NNC(=O)COc3cccc4ccccc34)c2c1 | 8.91µM* | 0.0% | -14.8% | -4.9% | ? | 5.2%
COCCN1CSC(=S)N(Cc2ccco2)C1 | -15.5% | 3.3% | -43.3% | . | ? | -1.2%
CCCN1C(=O)c2ccc(C(=O)Nc3nccs3)cc2C1=O | ? | 1.6% | -2.6% | 2.2% | 10µM* | ?
CC(C)(C)OC(=O)CC[C@@H](C(=O)N1CCN(C(=O)OC(C)(C)C)CC1)n1cc(C(Cc2ccc(O)cc2)NC(=O)OC(C)(C)C)nn1 (some centres undefined) | -4.0% | -1.4% | -22.3% | 9.8% | 28.6% | 1.4%
NCCC[C@@H](CC(=O)N[C@@H]1CCNC[C@H]1C(=O)N[C@H](CC(=O)N[C@@H](CCC(=O)O)CC(=O)O)Cc1c[nH]c2ccccc12)NC(=O)C[C@H](Cc1ccccc1)NC(=O)[C@@H]1CNCC[C@H]1N | -6.7% | . | . | . | -20.4% | .
Cc1ccc(CC2CC(=O)N(c3nc4ccccc4s3)C2=O)cc1 (centres undefined) | 0.8% | -6.5% | 0.0% | -1.7% | 4.7% | 0.0%
CC(C)C[C@H](NC(=O)c1nc[nH]c1C(=O)NCc1ccccc1)C(=O)OCc1ccccc1 | 11.2µM* | -3.3% | -24.1% | -3.6% | 4.47µM* | 1.2%
COCCNC(=O)CSc1nc2ccc(N3CCOCC3)cc2c(=O)n1CCc1ccccc1 | ? | 5.0% | 43.2%[7.66 µM] | -0.1% | 3.55µM* | 2.5%
COc1ccc(N(Cc2ccccc2)S(=O)(=O)c2cccc(C(=O)NCC3CCCO3)c2)cc1 (centres undefined) | . | 27.7% | 4.9% | 1.6% | . | 1.5%
S=C(NCc1ccccc1)Nc1ccc2ccccc2c1 | 11.2µM* | -9.3% | -24.5% | -6.5% | 3.98µM* | ?
CCC1NC(=O)C(NC(=O)c2ncccc2O)C(C)OC(=O)C(c2ccccc2)NC(=O)C2CC(=O)CCN2C(=O)C(Cc2ccccc2)N(C)C(=O)C2CCCN2C1=O (centres undefined) | -3.5% | . | . | . | 32.5% | .
O=C(Nc1nnc(-c2ccccc2)s1)c1ccc(F)cc1 | 5.1% | 9.5% | 6.4% | 0.4% | -6.8% | ?
Cc1ccnn1CC(=O)N/N=C/c1cn[nH]c1-c1ccc(F)cc1 | ? | 3.0% | -39.8% | 4.3% | 14.1µM* | 4.0%
Cc1ccc(-c2csc3ncnc(SCc4ccc(C(=O)O)cc4)c23)cc1 | 4.47µM* | 2.9% | -7.0% | -0.9% | 2.82µM* | ?
c1ccc(-c2cnc(-c3ccccn3)nn2)cc1 | . | . | 7.3% | 6.31µM* | . | .
Cc1ccc(NC(=S)N2CCN(CCN3C(=O)c4cccc5cccc(c45)C3=O)CC2)cc1 | ? | -6.9% | -19.4% | 2.4% | 7.08µM* | 1.8%
O=C(O)C(Cc1ccccc1)N1C(=O)C2C3CCC(C3)C2C1=O (centres undefined) | . | . | 8.4% | . | . | .
Cc1cccc(NC(=O)c2nc[nH]c2C(=O)Nc2ccccc2F)c1 | . | . | 14.4% | . | . | .
CCOc1cc2[nH]c(=O)n(CCCCC(=O)N3CCN(c4ccc(OC)cc4)CC3)c(=O)c2cc1OCC | . | . | . | . | . | -1.6%
Cc1ccsc1/C=N\NC(=O)c1cc(C(C)(C)C)[nH]n1 | 20µM* | 2.4% | -3.2% | -3.8% | 10µM* | ?
COc1ccccc1CNC(=O)CCNC(=O)C1CCN(S(=O)(=O)c2ccccc2)CC1 | -1.6% | -0.6% | 27.7% | 1.5% | -25.8% | -0.6%
O=C(/C=C/c1cccc(C(F)(F)F)c1)NNC(=O)c1ccncc1 | . | -7.1% | -9.2% | 4.2% | . | 6.0%
O=C(NC(NC(=S)Nc1ccc(F)c([N+](=O)[O-])c1)C(Cl)(Cl)Cl)C(c1ccccc1)c1ccccc1 (centres undefined) | 5.01µM* | . | . | . | 3.98µM* | .
SMILES | VP16 counter | Mito fusion act | Integrin act MD | uPA surface inh | RORg inh | BCR signal inh
CCOC(=O)C(C)/C(C)=N/NC(N)=S (centres undefined) | 1.26µM* | -6.4% | 9.0% | -1.4% | 0.708µM* | ?
CNC(=O)c1[nH]cnc1C(=O)Nc1ccccc1 | . | -1.3% | 9.3% | ? | . | ?
CN(C(=S)NC(=O)CCCOc1ccc(Cl)cc1Cl)c1ccccc1 | -77.0% | 20.7% | -44.8% | -1.6% | 5.62µM* | ?
O=C(NC(=S)Nc1ccc(N2CCCCC2)c(Cl)c1)c1ccc2c(c1)OCCO2 | 6.31µM* | 2.1% | -35.0% | 3.5% | 3.16µM* | 0.1%
CCn1nc(C)c(Oc2ccccc2O)c1C | 6.7% | -2.5% | 5.0% | 0.3% | 19.2% | -6.8%
NS(=O)(=O)c1ccc(CCn2c(=S)[nH]c3ccccc3c2=O)cc1 | 1.5% | 0.5% | 35.8% | 1.5% | ? | -10.2%
Cc1cc(F)ccc1S(=O)(=O)Nc1ccccc1C(=O)N1CCCC1 | . | 1.9% | 13.0% | -6.9% | . | 0.3%
CC(C)(C)c1ccc(C2=CSC3=NCCN23)cc1 | -17.1% | -9.3% | -38.8% | -7.7% | 10µM* | -3.1%
O=[N+]([O-])c1c(Nc2ccccc2O)ccc2nonc12 | 3.7% | 12.6% | -12.3% | 2.5% | 17.8% | -24.0%
COc1cc(C(=O)NCCNc2nc3c(C)c(C)ccc3cc2C#N)cc(OC)c1OC | 14.1% | 1.7% | -16.8% | 20.2% | 12.1%[1.91 µM] | -4.9%
O=C(COC(=O)CCNS(=O)(=O)c1ccccc1)NC(=O)Cc1ccccc1 | . | -2.2% | 22.9% | -15.7% | . | 1.0%
Clc1ccc(OCc2cn3ccccc3n2)c2ncccc12 | ? | 14.6% | 24.5% | 2.6% | 11.2µM* | ?
O=C(Nc1nnc(C2CC2)o1)c1ccc(S(=O)(=O)N2CCc3ccccc3C2)cc1 | 1.78µM* | -4.6% | -35.8% | -15.0% | 0.708µM* | 1.6%
CCOC(=O)C1=C(C)NC(=S)N(C(C)=O)C1c1ccc(Cl)cc1 (centres undefined) | 17.8µM* | 8.1% | -3.8% | -9.3% | 7.94µM* | ?
CCc1ccc(-c2nc(CN3CCC(C(=O)NCc4ccccc4OC)CC3)c(C)o2)cc1 | 20µM* | -10.3% | -49.9% | -5.9% | ? | -3.1%
Cc1cccc(/C=N/NC(=O)c2cccc(Cl)c2)n1 | 11.2µM* | -16.4% | -59.6% | -5.6% | 7.08µM* | -8.7%
COc1cc(Cl)c(C)cc1NC(=S)NN | ? | 3.4% | 14.4% | 5.1% | 2.51µM* | ?
